Measurements reported in PubChem BioAssay (NCATS).
Inconclusive results are not listed. The source made the active and inactive calls. Unless noted, calls come from the whole dose curve; as a rule, active = well fitted curve in the direction sought with a large enough effect; inconclusive = small, poorly fitted or top-dose-only effect, or another doubt; inactive = no such curve, though single readings can be large; an effect the other way counts as inactive or inconclusive.

Legend:
[1] = S16 Schwann cell viability assay (CellTiter-Glo assay) (AID 624031); settings: S16 rat Schwann cells viability, 24 h; series mostly up to 57.5 µM;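 note: native untransfected S16 rat Schwann cells; cellular ATP luminescence as a viability measure; nearly all actives have a fitted effect of over 70% in size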
Outline: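 Concentration-effect curves come from CellTiter-Glo luminescence of S16 rat Schwann cells after 24 h compound exposure. Each reading was normalized to DMSO wells (0%) and wells without cells, and curves were ranked by r2 and response magnitude.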

[2] = S16 Schwann cell PMP22 intronic element beta-lactamase assay (AID 624044; calls by dose curve; note: nearly all actives have a fitted effect of over 15% in size); settings: S16 rat Schwann cells, PMP22 element beta-lactamase FRET, 24 h; series mostly up to 38.3 µM
Outline: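 Rat S16 Schwann cells with beta-Lac driven by a PMP22 intronic element, compound-treated 24 h at 37 °C. LiveBLAzer FRET B/G read: 460 nm normalized to potassium clavulanate vs DMSO; 535 nm FRET as viability; concentration-effect curves classified.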

CP260 = experiment: qHTS profiling for inhibitors of Plasmodium falciparum proliferation (AID 504749); note: nearly all actives have a fitted effect of over 60% in size; settings: P. falciparum in erythrocytes, SYBR Green DNA, 72 h; series mostly up to 28.7 µM
Outline: (§1)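 Readout was DNA-dye fluorescence from lysed cultures, ex 485/em 535 nm. Parasitized red cells had grown 72 h with compound; data scaled between 0.29 uM artemisinin and DMSO wells and corrected using vehicle-only plates.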

CP315 = experiment: as above; settings: P. falciparum in erythrocytes, SYBR Green DNA, 72 h; series mostly up to 28.7 µM
Outline: as §1

JCK = experiment: as above; settings: P. falciparum in erythrocytes, SYBR Green DNA, 72 h; series mostly up to 28.7 µM
Outline: as §1

Measured: Potency

C/C=C1\C2C=C(C)CC1(N)c1ccc(=O)[nH]c1C2 (stereo not given)
inactive: all assays above
